Reference: PubChem BioAssay (NCI)
This is part of a sample that, as a whole, favours compounds with a hit. Of some 79,000 tested, about 15% had one in any assay. Cut-off read from the data, not from the text of the source: active = growth inhibition above about 70%; inactive = the rest.

What was measured:
[1] = NCI Yeast Anticancer Drug Screen. Data for the rad50 strain (AID 155);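 note: 0% = growth of vehicle-only cultures of the same strain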; conditions: S. cerevisiae rad50 strain growth inhibition; at 50.0 µM; active compounds read high
Method in brief: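 DNA repair mutant yeast, compound exposure, growth read-out; inhibition is taken relative to vehicle.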

[2] = NCI Yeast Anticancer Drug Screen. Data for the mec2-1 strain (AID 157); conditions: S. cerevisiae mec2-1 strain, at 50.0 µM, active compounds read high
Method in brief: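 Growth inhibition is read against vehicle-treated controls after compound exposure of the mec2-1 yeast strain, which is defective in DNA damage repair or cell cycle control.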

[3] = NCI Yeast Anticancer Drug Screen. Data for the sgs1 mgt1 strain (AID 161);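 note: 0% = growth of cultures given vehicle only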; conditions: S. cerevisiae sgs1 mgt1 strain, at 50.0 µM, active compounds read high
Method in brief: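 This yeast growth screen uses a strain with defined DNA-repair lesions; compound-treated growth is compared with vehicle-treated growth.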

[4] = NCI Yeast Anticancer Drug Screen. Data for the cln2 rad14 strain (AID 165);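 note: 0% = growth equal to vehicle treated cultures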; conditions: S. cerevisiae cln2 rad14 strain, at 50.0 µM, active compounds read high
Method in brief: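 Growth inhibition, relative to vehicle-treated controls, is the read-out. The test organism is a yeast strain with defined genetic alterations, cln2 rad14.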

[5] = NCI Yeast Anticancer Drug Screen. Data for the bub3 strain (AID 167); conditions: S. cerevisiae bub3 mutant strain, at 50.0 µM, active compounds read high
Method in brief: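 In this screen, a yeast mutant lacking normal mitotic checkpoint function is challenged with compound. Relative growth versus vehicle gives the inhibition value.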

[6] = NCI Yeast Anticancer Drug Screen. Data for the mlh1 rad18 strain (AID 175); conditions: S. cerevisiae mlh1 rad18 strain growth inhibition; at 50.0 µM; active compounds read high
Method in brief: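 Cells of a genetically altered yeast strain, deficient in DNA damage repair, were treated with compound. Their growth was then compared with that of vehicle-treated cultures to give inhibition.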

Measured: growth inhibition

Nc1c(Br)cc(O)c2c1C(=O)c1ccccc1C2=O
inactive: [1] -11.6% | [2] -3.5% | [3] 8.55% | [4] 7% | [5] 26.9% | [6] 10.5%

CC(=O)NCNC(C)=O
inactive: [1] -4.1% | [2] 5.4% | [3] 3.75% | [4] -75.1% | [5] 7.8% | [6] -0.6%

Cc1cc(CC(=O)NCCO)n(CCO)c(=O)c1
inactive: [1] -7.85% | [2] -21.5% | [3] 6.55% | [4] 6.25% | [5] -2.7% | [6] -2.9%

Cc1ccc2nc(-c3ccc(N=Cc4ccccc4O)cc3)sc2c1
inactive: [1] 17.7% | [2] 12.9% | [3] 6.5% | [4] -6% | [5] 27.9% | [6] 12.3%

CCOC(=O)N[C@H]1CCc2cc(OC)c(OC)c(OC)c2-c2ccc(SC)c(=O)cc21
inactive: [1] 33.5% | [2] -16.5% | [3] 16.2% | [4] 5.1% | [5] 1.35% | [6] -1.55%

O=C(O)CC1=CCCCC1
inactive: [1] 23.4% | [2] -21.6% | [3] 0.9% | [4] 10.2% | [5] -4.65% | [6] 6.9%

Nc1ncnc2c1ncn2C1OC(CO)C2OC21 (configuration not stated)
inactive: [1] -12.6% | [2] -7.85% | [3] 2.05% | [4] 12.5% | [5] -5.95% | [6] -30.4%

CCCCN(C(=O)CC)c1ccccc1
inactive: [1] 23.7% | [2] -29.8% | [3] 9.5% | [4] -22.4% | [5] -12.9% | [6] -62.5%

CN(C)c1ccc2nc3ccc(=[N+](C)C)cc-3oc2c1
inactive: [1] -27.8% | [2] -12.4% | [3] -27.7% | [4] -250% | [5] 6.1% | [6] -12%

Cc1ccccc1NC(=O)Oc1ccc(Cl)cc1C(=O)c1ccccc1
inactive: [1] -0.15% | [2] -27.4% | [3] 18.7% | [4] 24.4% | [5] 21.2% | [6] 11.4%

C=CCc1cc(OC)c(OC)c(OC)c1
inactive: [1] 7.8% | [2] -4.2% | [3] -16.3% | [4] -6.6% | [5] -9.7% | [6] -4%

C=CCNC(=S)N/C=C(/C(=O)c1ccccc1)c1ccccc1
inactive: [1] -53.6% | [2] -23.8% | [3] -45.2% | [4] -31.5% | [5] -20.4% | [6] -53.6%

COc1ccc(C)cc1NC(=O)SC(C)C
inactive: [1] -9.75% | [2] -18.9% | [3] 9.4% | [4] -5.2% | [5] 18.4% | [6] 6.1%

CCN(C(C)=O)c1ccc([N+](=O)[O-])cc1
inactive: [1] -11.9% | [2] -1.65% | [3] 2% | [4] -41.8% | [5] 3.05% | [6] -13.7%

COC1C(=O)CCC2(CO2)C1(O)C1(C)OC1CCC(C)C (configuration not stated)
inactive: [1] -27.1% | [2] -42.4% | [3] -18.5% | [4] -3.85% | [5] -16.1% | [6] -4.55%

CCOC(=O)CNC
inactive: [1] 3.55% | [2] -3.25% | [3] -12.7% | [4] -4.5% | [5] 10.3% | [6] -10.9%

O=C(c1ccccc1O)N1CCCC1
inactive: [1] 19.6% | [2] 7.15% | [3] 19.9% | [4] 14.8% | [5] 2.15% | [6] 10.8%

C=CCc1cc(OC)c(O)c(OC)c1
inactive: [1] 1.95% | [2] 1.3% | [3] -14.2% | [4] -7.55% | [5] 0.75% | [6] -0.6%

CNc1ccccc1C(N)=O
inactive: [1] -21.5% | [2] -28.6% | [3] -10.3% | [4] 11.7% | [5] -7.85% | [6] -6.5%

CC1(c2ccccc2)CO1 (configuration not stated)
inactive: [1] -2.8% | [2] -21.4% | [3] -7.85% | [4] -11.1% | [5] -14.9% | [6] 4.3%

CC12CCC3c4ccc(O)cc4CCC3C1CCC2=O (configuration not stated)
inactive: [1] 26.2% | [2] -11.8% | [3] 14.7% | [4] 12.7% | [5] 18.5% | [6] 3.45%

C=C(C)COc1ccc(C(C)(C)C)cc1
inactive: [1] 18.1% | [2] 16.7% | [3] 11.1% | [4] 8.1% | [5] 17.6% | [6] 12%

Cc1cc(C(=O)NN)c(C#N)c(=O)[nH]1
inactive: [1] 2.2% | [2] -5.55% | [3] -2.15% | [4] -17.5% | [5] 2.6% | [6] -0.5%

CC(C)(CC(=O)O)CC(=O)O
inactive: [1] 14.4% | [2] 1.15% | [3] 0% | [4] 23.8% | [5] 16.1% | [6] 14.8%

OCCNc1ccccc1
inactive: [1] 31.9% | [2] 11.4% | [3] 2.75% | [4] 11.1% | [5] 6.3% | [6] 9.7%

Nc1ccn(C2CC(N)C(CO)O2)c(=O)n1 (configuration not stated)
inactive: [1] 16.1% | [2] 7.15% | [3] 9.25% | [4] 19.8% | [5] 6.9% | [6] 32.4%

N#Cc1ccc(OC(=O)Nc2cc(Cl)cc(Cl)c2)cc1
inactive: [1] -6.5% | [2] -21.9% | [3] -3.65% | [4] 12.9% | [5] -4% | [6] -3.55%

CCN(CC)c1ccc2nc3ccc(N=Nc4ccc(N(C)C)cc4)cc3[n+](-c3ccccc3)c2c1
inactive: [1] 42.5% | [2] 52.5% | [3] 57.7% | [4] 54.9% | [5] 39.5% | [6] 38.9%

Nc1cc(N)ncn1
inactive: [1] -1.3% | [2] -18.9% | [3] 3.6% | [4] 22.5% | [5] -10.1% | [6] 26.7%

CCOC(=O)C(C#N)=C1CCN(C)CC1
inactive: [1] 8.45% | [2] -4.75% | [3] -0.75% | [4] 10.2% | [5] -27.4% | [6] -5.6%

C=CCS(C)(=O)=O
inactive: [1] -13.8% | [2] -18.6% | [3] -11.8% | [4] 5.7% | [5] -0.8% | [6] -3.65%

c1cc(CNCCNCc2ccncc2)ccn1
inactive: [1] -36% | [2] -48% | [3] -46.5% | [4] -4.15% | [5] -34% | [6] -34.5%
